Source: PubChem BioAssay (National Center for Advancing Translational Sciences (NCATS))
Rows were chosen to be rich in hits. Some 9% of all compounds tested hit in one or more screens of this group.
LMNA splice mod – modulators of lamin A splicing. HeLa LMNA splicing GFP/RFP minigene ratio, 48 h. actives 0.01% (n = 200,000). AID 1487. Potency, µM (top dose mostly 46.1 µM), inactives show at the top dose ratio change, negative = inhibition, usual class: inhibitors; active = well fitted inhibition curve with a large enough effect in the signal ratio, with a control signal flat, not every such curve was filed as active; inconclusive = small, poorly fitted or top-dose-only effect, or effect the other way, or a change in a side signal; the % refers to the signal ratio
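Read-out is the ratio of GFP to DsRed2 object intensity, acquired by 488 nm laser-scanning cytometry on HeLa lamin A-EGFP minigene reporter cells. Compound incubation 48 hrs at 37 °C in Opti-MEM with 2% FBS; DMSO 0.5% final.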
ALDH1A1 inh – inhibitors of human aldehyde dehydrogenase 1A1; P00352; Purified ALDH1A1, NADH fluorescence, propionaldehyde substrate; Potency, µM (titrated, usually from 75.3 µM), without a hit: at the top dose activity, negative = inhibition, most hits filed as inhibitors; actives 7.3% (n = 220,000);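 also: plate controls were no enzyme wells and a reference inhibitor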
Target sequence (P00352 whole entry, looked up): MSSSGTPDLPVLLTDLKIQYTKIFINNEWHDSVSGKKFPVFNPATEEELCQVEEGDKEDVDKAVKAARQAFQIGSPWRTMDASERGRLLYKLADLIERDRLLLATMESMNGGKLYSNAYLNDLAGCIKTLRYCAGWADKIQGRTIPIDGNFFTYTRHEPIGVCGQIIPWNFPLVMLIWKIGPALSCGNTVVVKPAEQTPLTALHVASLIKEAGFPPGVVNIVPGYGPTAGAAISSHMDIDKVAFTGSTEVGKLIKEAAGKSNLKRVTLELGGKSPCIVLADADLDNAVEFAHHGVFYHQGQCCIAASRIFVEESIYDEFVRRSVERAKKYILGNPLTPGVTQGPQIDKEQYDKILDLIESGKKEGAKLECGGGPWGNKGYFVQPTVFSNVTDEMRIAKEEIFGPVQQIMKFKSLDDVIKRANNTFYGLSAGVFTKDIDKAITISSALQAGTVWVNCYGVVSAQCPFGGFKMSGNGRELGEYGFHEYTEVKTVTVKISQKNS
HPGD inh – HPGD (human) dehydrogenase inhibition; P15428; purified HPGD, NADH fluorescence kinetic, PGE2 substrate; Potency, µM, for the others: top-dose activity change, negative = inhibition, usual class: inhibitors; actives 4.3% (n = 150,000); AID 894
Target sequence (P15428 whole entry, looked up): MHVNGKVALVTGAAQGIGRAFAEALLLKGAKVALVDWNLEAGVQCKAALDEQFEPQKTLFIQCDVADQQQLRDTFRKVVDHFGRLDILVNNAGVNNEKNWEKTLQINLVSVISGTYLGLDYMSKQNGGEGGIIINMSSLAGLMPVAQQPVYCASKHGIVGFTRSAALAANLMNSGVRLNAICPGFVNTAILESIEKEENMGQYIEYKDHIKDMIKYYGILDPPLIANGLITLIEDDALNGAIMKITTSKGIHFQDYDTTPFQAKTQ
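20 nM HPGD preincubated 15 min at room temperature with compound in 50 mM Tris-HCl pH 8, 0.01% Tween 20. Started with 1 mM NAD+ and 30 uM prostaglandin E2; NADH fluorescence (360/450 nm) read 5 times over 30-s intervals, last minus first.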
IMPase Li cell – cell-permeable IMPase inhibitors with lithium potentiation. Potency, µM (top dose mostly 59.4 µM), without a hit: at the highest dose activity, negative = IMPase inhibition, hits mostly inhibitors. actives 0.35% (n = 210,000). CHO-M1 cells, IP1 TR-FRET (IP-One), carbachol + lithium; active = well fitted curve in the direction sought with a large enough effect; inconclusive = small, poorly fitted or top-dose-only effect, or another doubt; inactive = no such curve, though single readings can be large; an effect the other way counts as inactive or inconclusive;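 also: IP1 builds up when IMPase is blocked and the TR-FRET signal falls; plate controls were basal vehicle for no effect and high inhibitor control for full effect; nearly all actives have a fitted effect of over 50% in size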
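CHO-M1, 2000 cells/well, 16–30 h culture; cpd + low Li+, 30 min 37C; lysis with d2-IP1/Eu-anti-IP1 Ab, 10 min RT; TR-FRET 665/620 ratio and 620 channel; AC50 via Hill.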
Luc counter – Kinase-Glo luciferase inhibition (counter-screen) | Q27757 | Kinase-Glo luciferase, ATP luminescence, 8 min | Potency, µM (top dose mostly 38.3 µM), for the others: at the top dose activity change, negative = inhibition, actives largely listed as inhibitors | actives 0.28% (n = 200,000) | AID 1379; active = well fitted curve in the direction sought with a large enough effect; inconclusive = small, poorly fitted or top-dose-only effect, or another doubt; inactive = no such curve, though single readings can be large; an effect the other way counts as inactive or inconclusive; also: nearly all actives have a fitted effect of over 60% in size
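Compounds were added to a substrate mix at pH 7.2 (50 mM imidazole, 10 uM ATP, within the enzyme's linear range), followed by Kinase-Glo detection reagent; luminescence was measured after 8 minutes at ambient temperature.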
An asterisk follows results filed as active; u = inconclusive; x = no result shown; [ ] = remark or other dose. Unless noted, calls follow the shape of the dose curve; as a rule, active = well fitted inhibition curve with a large enough effect (not every such curve was filed as active); inconclusive = small, poorly fitted or top-dose-only effect, or another doubt; inactive = no such curve, though single readings can be large or run the other way. Unless noted, % is scaled to controls: 0 for no effect and ±100 for the full control effect; potency is read from the fitted curve at half-maximal effect.

SMILES | LMNA splice mod | ALDH1A1 inh | HPGD inh | IMPase Li cell | Luc counter
Cc1ccc(C)n1CCN1CCN(CC(=O)Nc2ccc(S(N)(=O)=O)cc2)CC1 | u | 25µM* | -7% | -1%[38.3 µM] | -4%
Cc1ccc(-c2c(C(=O)N3CCOCC3)oc(=O)c3ccccc23)cc1 | 10% | 1.6µM* | -12% | 11%[38.3 µM] | 4%
O=C(O)CC1S/C(=N/N=C/c2ccc(Br)cc2)N(c2ccccc2)C1=O (stereo not given) | x | 14µM* | x | 2% | x
CCN(Cc1cnn(C)c1)Cc1nc(C(c2ccccc2)c2ccccc2)no1 | u | u | x | 24% | 3%
COc1ccc(CNC(=O)C2COc3ccccc3O2)cc1 (stereo not given) | -10% | -3% | 14µM* | 16% | 4%
Cc1ccc(S(=O)(=O)N2CCN(C(=O)N3CCOCC3)C2c2ccc(N(C)C)cc2)cc1 (stereo not given) | -7% | 0.63µM* | -16% | 12% | 0%
COC(=O)c1c(NC(=O)C(C)(C)C)sc2c1C(C(=O)OC)CC2 (stereo not given) | 7% | u | u | -3%[38.3 µM] | -4%
COc1ccc(C(=O)CCN(C)C)c2ccccc12 | x | 0.028µM* | -29% | 1% | -5%[7.66 µM]
COc1ccc(C(O)(CCc2ccccc2)CCN2CCCCC2)cc1 (stereo not given) | x | 2.2µM* | x | 12% | 1%
O=C(CCNc1ccccc1)c1cccc([N+](=O)[O-])c1 | -7% | u | x | x | x
COc1ccc(OC)c(-c2noc(N3CCN(c4ccc(Cl)cc4)CC3)n2)c1 | -13%[46 µM] | x | x | x | x
COC(=O)c1cn(NC(=O)C2CCCO2)c(=O)c2ccccc12 (stereo not given) | -5% | 5% | -30% | 1% | 6%
CCC(C)NC(=O)c1ccc(COc2ccccc2Cl)cc1 (stereo not given) | -16% | 11% | 20µM* | 14%[38.3 µM] | -4%
COC(=O)NNC(=O)c1ccc(C(C)(C)C)cc1 | 7% | 10% | -21% | -9% | -3%
COc1cccc(/C=N/Nc2ccc(S(=O)(=O)O)cc2)c1O | 3% | 10µM* | 32µM* | 16%[38.3 µM] | u
O=CN1CC(=O)N(c2ccccc2)c2c([nH]c3ccccc23)C1 | 10%[0.0737 µM] | u | 22µM* | -14%[38.3 µM] | -3%
OCCNC(=S)Nc1ccc2c(c1)OCCO2 | x | 5% | x | x | x
Cc1ccc(-c2c(C(=O)NCc3ccc(F)cc3)oc(=O)c3ccccc23)cc1 | -1% | 7.1µM* | -19% | 10% | -3%
COc1ccc(-n2c(=S)[nH]c3cc(C(=O)NCc4ccco4)ccc3c2=O)cc1OC | 11% | 0.11µM* | -13% | -17%[38.3 µM] | 8%
CCSc1nc2c(c(=O)[nH]c(=O)n2C)n1CC(O)COc1ccccc1 (stereo not given) | -21%[46 µM] | -3% | x | 5% | 2%
CCn1c(O)c(C=Nc2ccccc2)oc1=S | 10% | 20µM* | 16µM* | 9%[38.3 µM] | 10%
O=C(O)c1ccc(-n2c(-c3ccccc3)n[nH]c2=S)cc1 | -3% | u | -18% | -9%[38.3 µM] | 0%
Cc1ccc(Cl)cc1N(CC(=O)Nc1cccc(N(C)S(C)(=O)=O)c1)S(C)(=O)=O | -10%[46 µM] | -5% | x | 5% | -3%
Cn1c(=O)c2c(nc(N3CCCCCC3)n2CC(O)COc2ccccc2)n(C)c1=O (stereo not given) | -1% | 1.6µM* | -9% | -1%[38.3 µM] | -2%
C[C@@H](C(=O)O)c1ccc(N2Cc3ccccc3C2=O)cc1 | u | 10%[20.9 µM] | -2% | -4% | u
SMILES | LMNA splice mod | ALDH1A1 inh | HPGD inh | IMPase Li cell | Luc counter
O=S(=O)(c1ccccc1)N1CCN(c2cc(-c3ccccc3)nc3ncnn23)CC1 | 7% | u | -11% | 13%[38.3 µM] | -4%
O=C(NNS(=O)(=O)c1ccccc1)c1cnn(-c2ccccc2)c1-n1cccc1 | 13% | -12% | 2% | -4%[38.3 µM] | -3%
Cc1ccc(NC(=O)CNc2cccc(C)c2C)c(C)c1 | 2% | 8.9µM* | 32µM* | 15%[38.3 µM] | 3%
CNC(=O)c1ccc(Oc2ccc(C(=O)NC)cc2)cc1 | 5% | -12% | 2.5µM* | -18%[38.3 µM] | -6%
CCC(=Nc1ccccc1)C1=C(O)CC(C)(C)CC1=O | x | -2% | x | -8% | -3%
COc1ccc(-n2c(SCC(=O)N3CCCCC3)nc(O)cc2=O)cc1 | 3% | 22µM* | -7% | -4%[38.3 µM] | -3%
Cc1cccc2cc3c(N)c(C#N)sc3nc12 | -1% | -9% | -7% | -20%[38.3 µM] | 10%
CCOC(=O)C1=NNC2C(=O)N(C3CCCCC3)C(=O)C12 (stereo not given) | 1% | 13µM* | -5% | -12%[38.3 µM] | -3%
O=c1c2c3c(sc2nnn1Cc1ccc(F)cc1)CCCC3 | -19%[46 µM] | x | x | x | x
CN(C)CCNC(C(=O)Nc1cc(Cl)cc(Cl)c1)c1ccccc1 (stereo not given) | -6%[46 µM] | 6% | x | 17% | -3%
Cc1onc(-c2c(F)cccc2Cl)c1C(=O)NC1CCSC1=O (stereo not given) | 5% | 2% | -10% | 29%[38.3 µM] | -4%
CSCCOC(=O)COc1ccc(/C=N/NC(=O)c2nn(C)cc2Cl)cc1 | -3% | 7% | 4µM* | -4% | -4%
COCCn1c(Sc2ccc(C)cc2)nc2c1c(=O)[nH]c(=O)n2C | 11% | 13µM* | -23% | 17%[38.3 µM] | -2%
CN(C)S(=O)(=O)c1ccc(C(=O)Nc2ccc(CCC(=O)N3CCCC3)cc2)cc1 | -9% | 22µM* | 16µM* | 20%[38.3 µM] | 4%
CC(=O)c1ccc(NC(=O)CSc2nc(C)cc(C)c2C(N)=O)cc1 | -1%[46 µM] | -5% | x | 3% | 2%
CCOC(=O)c1cc(-c2ccc(C)cc2)n(CCC(=O)N2CCN(c3ccccn3)CC2)c1C | u | 2% | -20% | 11% | -1%
Cc1oc2cc(O)ccc2c(=O)c1N1C(=O)c2ccccc2C1=O | 4% | 1% | x | x | x
O=C(Cc1ccccc1)Nc1c(C(=O)N2CCN(c3ccc(F)cc3)CC2)oc2ccccc12 | -11%[46 µM] | x | x | x | x
COc1cccc(-n2nnc3c(=O)n(Cc4c(F)cccc4Cl)cnc32)c1 | 5% | u | 28µM* | 2% | 0%
C=CCNC(=O)c1onc(CSc2ccc(C(C)C)cc2)c1C(=O)O | u | -11% | 14µM* | 6%[38.3 µM] | 4%
CN(C)c1ccc(/C=N/n2c(COc3ccccc3)n[nH]c2=S)cc1 | -12% | 25µM* | 13µM* | 11% | 1%
COc1ccc([N+](=O)[O-])cc1NC(=O)c1ccc(Br)s1 | -10%[46 µM] | 2% | x | 0% | 2%
CCNc1ncc2nc(-c3ccc(OC)cc3)c(=O)n(CCc3ccccc3)c2n1 | u | u | x | 11µM* | x
Cc1c(C(=O)Nc2ccc(Br)cc2)cnn1C | -14% | 15% | -15% | -6% | 2%
CC1=NOC(=O)/C1=C\c1ccc(-c2ccc(Br)cc2)o1 | x | 10µM* | x | -13% | -8%
